Screens: PubChem BioAssay, Buhrlage Lab, Dana-Farber Cancer Institute and Novartis Institutes for BioMedical Research (Cambridge, Mass)
OTUD3 inh – blocks human OTUD3 ubiquitin-rhodamine cleavage | purified OTUD3, Ub-rhodamine fluorescence, 2 h | inhibition, % at 25 µM | Q5T2D3 | AID 1645858 | hit rate 0.7% among 47,000
Target sequence (Q5T2D3 whole entry, looked up): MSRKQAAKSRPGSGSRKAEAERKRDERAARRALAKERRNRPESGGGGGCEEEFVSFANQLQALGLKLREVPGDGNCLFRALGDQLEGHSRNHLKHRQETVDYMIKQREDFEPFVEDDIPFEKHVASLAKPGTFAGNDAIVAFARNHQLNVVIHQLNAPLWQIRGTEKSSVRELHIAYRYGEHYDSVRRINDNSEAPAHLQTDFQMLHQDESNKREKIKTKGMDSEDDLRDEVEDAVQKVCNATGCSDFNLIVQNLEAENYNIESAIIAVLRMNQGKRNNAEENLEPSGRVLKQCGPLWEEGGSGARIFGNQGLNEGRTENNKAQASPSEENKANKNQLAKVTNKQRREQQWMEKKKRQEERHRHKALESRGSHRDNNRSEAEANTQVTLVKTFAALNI
USP7 inh – human USP7 deubiquitinase inhibition | Q93009 | purified USP7, Ub-rhodamine cleavage fluorescence | inhibition, % at 20 µM | hit rate 0.3% among 47,000 | AID 1645854
USP8 inh – human USP8 deubiquitinase inhibition; P40818; purified USP8, Ub-rhodamine cleavage fluorescence, 30 min; inhibition, % at 20 µM; hit rate 4.2% among 47,000; AID 1645853
USP10 inh – inhibitors of human USP10 deubiquitinase; hit rate 1.1% among 47,000; inhibition, % at 20 µM; AID 1645856; purified USP10, Ub-rhodamine fluorescence, 60 min
UCHL1 inh – inhibitors of human UCHL1 deubiquitinase. purified UCHL1, Ub-rhodamine cleavage fluorescence. P09936. inhibition, % at 20 µM. hit rate 0.2% among 47,000
Target sequence (P09936 whole entry, looked up): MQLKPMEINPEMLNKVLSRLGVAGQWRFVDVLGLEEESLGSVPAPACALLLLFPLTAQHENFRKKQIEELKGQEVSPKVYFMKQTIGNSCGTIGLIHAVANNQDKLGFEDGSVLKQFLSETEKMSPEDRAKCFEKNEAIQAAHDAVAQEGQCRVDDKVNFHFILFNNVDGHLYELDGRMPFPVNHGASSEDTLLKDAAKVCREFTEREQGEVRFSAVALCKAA
Active calls of the source: *. Shown are actives, neighbours in structure and some others; about 4.9% of the full set was active somewhere. Cut-off read from the data, not from the text of the source: active = inhibition above about 30%; inactive = the rest.

How did COc1ccc(Cn2cccc(-c3nc(C4CC4)no3)c2=O)cc1F do in these assays?
OTUD3 inh: 3.3; USP7 inh: 0.8; USP8 inh: 7.8; USP10 inh: 0.4; UCHL1 inh: 0.9

What do the screens show for `Cc1cc(C(=O)N2CCC3(CC2)CC[C@@]2(C(=O)N(C)C)CN(C)C[C@@H]32)no1`?
OTUD3 inh: 0.1; USP7 inh: -5.4; USP8 inh: -57.1; USP10 inh: -4.0; UCHL1 inh: -4.8

What do the screens show for `CCn1cc(CN2CCN(S(C)(=O)=O)CC(C(N)=O)C2)c(C)n1` (stereo not drawn)?
OTUD3 inh: -2.1; USP7 inh: 1.4; USP8 inh: -0.2; USP10 inh: 3.1; UCHL1 inh: -2.7

How did COc1ccc2c(c1)c(=O)c(S(=O)(=O)c1ccc(F)cc1)cn2Cc1cccc(F)c1 do in these assays?
OTUD3 inh: 0.7; USP7 inh: -5.7; USP8 inh: 25.4; USP10 inh: 38.6*; UCHL1 inh: 3.9

What do the screens show for `COC(=O)CC1CC2=C(C(=O)c3c(O)cccc3C2=O)C(C)O1` (stereo not drawn)?
OTUD3 inh: 24.5; USP7 inh: -132.4; USP8 inh: -46.4; USP10 inh: -12.9; UCHL1 inh: 5.2

What do the screens show for `CCC(C(=O)Nc1ccc(-c2nc3cccnc3s2)cc1)c1ccccc1` (stereo not drawn)?
OTUD3 inh: -41.0; USP7 inh: 4.5; USP8 inh: 36.3*; USP10 inh: 1.2; UCHL1 inh: -2.1

What do the screens show for `CSc1nc2ncn(CC(=O)Nc3cccc(Cl)c3)c(=O)c2s1`?
OTUD3 inh: 4.3; USP7 inh: 4.4; USP8 inh: 32.8*; USP10 inh: -0.2; UCHL1 inh: -0.1

What do the screens show for `CCC(=O)Nc1cccnc1-c1ccc(C(=O)Nc2ccc3c(c2)OCO3)cc1`?
OTUD3 inh: 5.1; USP7 inh: 17.7; USP8 inh: 74.9*; USP10 inh: 13.1; UCHL1 inh: 3.2

Results for N#Cc1cccc(Cn2cc(S(=O)(=O)N3CCCC3)ccc2=O)c1 ?
OTUD3 inh: 1.5; USP7 inh: 1.1; USP8 inh: 10.0; USP10 inh: -2.3; UCHL1 inh: -1.9

What do the screens show for `Cc1ccc(C(=O)N2CCc3cc(-c4csc(NC(=O)CN(C)C5CCCCC5)n4)ccc32)cc1`?
OTUD3 inh: 6.5; USP7 inh: -2.9; USP8 inh: 58.0*; USP10 inh: -4.1; UCHL1 inh: -3.2

Results for Cc1cccc(C(=O)Nc2ccc(NC(=O)COc3ccccc3Cl)cc2)c1 ?
OTUD3 inh: -3.2; USP7 inh: 4.8; USP8 inh: 67.5*; USP10 inh: 9.3; UCHL1 inh: -0.2

Results for Cc1ccc(F)cc1NC(=O)Cc1nnc(-c2ccc3ncccc3c2)o1 ?
OTUD3 inh: 4.3; USP7 inh: 4.9; USP8 inh: 55.8*; USP10 inh: -9.0; UCHL1 inh: 0.3

What do the screens show for `CCOc1ncccc1C(=O)N1CCCCC1c1ccn2nccc2n1` (stereo not drawn)?
OTUD3 inh: -0.6; USP7 inh: 0.3; USP8 inh: -1.1; USP10 inh: 0.1; UCHL1 inh: 0.1

What do the screens show for `CCN1CCC2(CN(CC(C)C)CC23CCN(C(=O)NCc2ccccc2)CC3)C1=O` (stereo not drawn)?
OTUD3 inh: 9.8; USP7 inh: 5.8; USP8 inh: -34.8; USP10 inh: 0.4; UCHL1 inh: 2.4

What do the screens show for `CCc1nc2c(NC(=O)NC3CCCCC3)cccn2n1`?
OTUD3 inh: -6.0; USP7 inh: -1.3; USP8 inh: 31.9*; USP10 inh: -2.2; UCHL1 inh: -0.4

Results for CCCCCCCC[C@@H](C)[C@@H]1OC(=O)[C@H](CO)NC(=O)[C@H](C(=O)c2c[nH]c3ccccc23)NC(=O)[C@@H](CCC(=O)O)NC(=O)[C@H]1C ?
OTUD3 inh: 4.3; USP7 inh: -5.7; USP8 inh: 0.3; USP10 inh: 23.5; UCHL1 inh: 1.7

Results for Cc1ccc(NC(=O)c2oc3ccccc3c2CSc2ncn[nH]2)nc1 ?
OTUD3 inh: -10.2; USP7 inh: 4.7; USP8 inh: 13.3; USP10 inh: -4.2; UCHL1 inh: 0.2

How did CC(C)c1ccc(Nc2nc3cc(S(=O)(=O)N4CCCCC4)ccc3s2)cc1 do in these assays?
OTUD3 inh: -0.4; USP7 inh: 5.4; USP8 inh: -9.7; USP10 inh: 6.8; UCHL1 inh: 0.0

What do the screens show for `COC(=O)C(Cc1ccccc1)NC(=O)CSc1nc2ccc(Cl)cc2[nH]1` (stereo not drawn)?
OTUD3 inh: -12.6; USP7 inh: -17.8; USP8 inh: 42.6*; USP10 inh: -1.0; UCHL1 inh: 1.1

Results for CC1=CC2N(c3ccccc31)C(C(=O)C(C)(C)C)C(C(=O)c1ccc3c(c1)OCO3)C21C(=O)Nc2ccccc21 (stereo not drawn) ?
OTUD3 inh: -37.7; USP7 inh: -7.0; USP8 inh: 68.3*; USP10 inh: -3.3; UCHL1 inh: -5.1

What do the screens show for `COc1ccccc1NS(=O)(=O)c1cccc(NC(=O)CCOc2ccccc2)c1`?
OTUD3 inh: 3.1; USP7 inh: -2.2; USP8 inh: 2.7; USP10 inh: 6.2; UCHL1 inh: 5.4

How did COc1cccc(C2CC(=O)Nc3nc(-c4ccccc4)[nH]c(=O)c32)c1 (stereo not drawn) do in these assays?
OTUD3 inh: -3.8; USP7 inh: 6.6; USP8 inh: 11.2; USP10 inh: 11.5; UCHL1 inh: 0.1

How did O=C(CNS(=O)(=O)c1ccc(F)cc1)N1CCCC(c2nnc3ccccn23)C1 (stereo not drawn) do in these assays?
OTUD3 inh: -5.4; USP7 inh: -74.7; USP8 inh: 57.0*; USP10 inh: -3.5; UCHL1 inh: 7.0

How did CC(Oc1ccccc1Cl)C(=O)Nc1ccc2nsnc2c1 (stereo not drawn) do in these assays?
OTUD3 inh: 15.0; USP7 inh: -10.2; USP8 inh: 36.2*; USP10 inh: 2.7; UCHL1 inh: 6.7

What do the screens show for `O=C(Nc1ccc2ccccc2n1)c1ccc(Cl)cc1`?
OTUD3 inh: 5.5; USP7 inh: 10.2; USP8 inh: 59.2*; USP10 inh: 11.8; UCHL1 inh: 2.2

Results for COc1cc(/C=C/C(=O)OCC(=O)Nc2ccc([N+](=O)[O-])cc2OC)ccc1O ?
OTUD3 inh: 47.2*; USP7 inh: 33.6*; USP8 inh: 54.9*; USP10 inh: 50.8*; UCHL1 inh: 23.9

What do the screens show for `O=C(Cn1cc(C(=O)c2ccccc2)c(=O)c2cc(F)ccc21)Nc1ccc2c(c1)OCO2`?
OTUD3 inh: -8.8; USP7 inh: 10.0; USP8 inh: 58.8*; USP10 inh: 25.9; UCHL1 inh: 1.0

Results for Cc1ccc(C(=O)c2cn(CC(=O)Nc3ccc4c(c3)OCO4)c3ccccc3c2=O)cc1 ?
OTUD3 inh: 22.2; USP7 inh: 33.4*; USP8 inh: 90.1*; USP10 inh: 57.4*; UCHL1 inh: 6.9

What do the screens show for `c1cncc(-c2cnc3sc(NCc4ccc5c(c4)OCO5)nn23)c1`?
OTUD3 inh: 60.4*; USP7 inh: 3.7; USP8 inh: 36.6*; USP10 inh: 30.4*; UCHL1 inh: 3.0

How did Cc1ccc2nc(-c3ccc(NC(=O)COC(=O)CCC(=O)Nc4sc5c(c4C(N)=O)CCC5)cc3)sc2c1 do in these assays?
OTUD3 inh: -46.6; USP7 inh: 8.4; USP8 inh: 47.1*; USP10 inh: -8.6; UCHL1 inh: -3.6
